Measurements reported in PubChem BioAssay (Tox21).
Records with an inconclusive call do not appear. Values without a mark were called inactive. Calls come from the whole dose curve; as a rule, active = well fitted inhibition curve with a large enough effect in the signal ratio in the repeat runs (not every such curve was filed as active); inconclusive = weak or mixed curves, or effect the other way; inactive = no such curve, though single readings can be large or run the other way; the % refers to the signal ratio.

Target: Bile acid receptor (Homo sapiens) (UniProt Q96RI1)
Assay: qHTS assay to identify small molecule antagonists of the farnesoid-X-receptor (FXR) signaling pathway (AID 743217)
Settings: HEK293T FXR-UAS-bla, beta-lactamase ratio, CDCA-stimulated, 16 h; series mostly up to 62.6 µM; activity change, negative = inhibition: at the top concentration
Description: U.S. Tox21 Program National Center for Advancing Translational Sciences [NCATS] NIH Chemical Genomics Center [NCGC] U.S. Environmental Protection Agency [EPA] National Institutes of Environmental Health Sciences [NIEHS] National Toxicology Program [NTP] U.S. Food and Drug Administration [FDA] Tox21 Assay Overview: The farnesoid-X-receptor (FXR), a nuclear hormone receptor, is highly expressed in liver, intestine, kidney and adrenal cortex. Natural ligands of FXR are the bile acids (Cholic acid, Chenodeoxy cholic acid etc). FXR is an important regulator of diverse metabolic pathways, including the bile acid homeostasis, lipid and glucose metabolisms. FXR regulates the expression of target genes by binding either as a monomer or as a heterodimer with the retinoid X receptor (RXR). Numerous studies have reported that FXR exerts protective function during cholestasis, diabetes, liver regeneration, and cancer. To identify compounds that inhibit FXR signaling, GeneBLAzer FXR-UAS-bla HEK 293T cell line (Invitrogen, Carlsbad, CA) containing a beta-lactamase reporter gene under the control of a UAS response element was used to screen the Tox21 10K compound library.
Tox21 Assay Protocol Summary: FXR-bla cells were dispensed at 5000 cells/5uL/well in 1536-well black wall/clear bottom plates using a Multidrop Combi (Thermo Fisher Scientific, Waltham, MA) dispenser. After the assay plates were incubated at 37C and 5% CO2 for 5 h, 23 nL of compounds dissolved in DMSO, positive controls or DMSO only was transferred to the assay plate by a Pintool station (Kalypsys, San Diego, CA), followed by addition of 1 uL Chenodeoxycholic acid (50 uM, final concentration in the wells). The assay plates were incubated at 37C for 16 h. After 1 uL of LiveBLAzerTM B/G FRET substrate was added using a Bioraptr Flying Reagent Dispenser (FRD) workstation (Beckman Coulter, Indianapolis, IN), the plates were incubated at room temperature for 2 h, and fluorescence intensity was measured by an Envision plate reader (PerkinElmer, Shelton, CT).
% is set by controls: 0 for no effect and ±100 for the full control effect.

Sequence of Bile acid receptor (Homo sapiens) (Q96RI1 whole entry, looked up): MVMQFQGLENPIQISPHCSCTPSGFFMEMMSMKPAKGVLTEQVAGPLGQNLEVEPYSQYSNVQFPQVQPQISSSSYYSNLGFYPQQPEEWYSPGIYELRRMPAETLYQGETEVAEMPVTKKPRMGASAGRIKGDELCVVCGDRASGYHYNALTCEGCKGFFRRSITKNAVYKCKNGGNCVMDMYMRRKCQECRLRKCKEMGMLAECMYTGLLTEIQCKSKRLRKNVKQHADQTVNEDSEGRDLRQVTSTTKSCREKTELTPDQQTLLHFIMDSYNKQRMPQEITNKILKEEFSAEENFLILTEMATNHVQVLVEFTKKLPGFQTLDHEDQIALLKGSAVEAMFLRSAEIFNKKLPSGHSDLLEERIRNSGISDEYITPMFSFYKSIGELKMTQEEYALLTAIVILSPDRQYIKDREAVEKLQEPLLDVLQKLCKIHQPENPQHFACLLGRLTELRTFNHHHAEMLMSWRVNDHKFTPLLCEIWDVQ

| Compound | activity change, negative = inhibition |
| --- | --- |
| O=C(O)/C=C/c1ccc(Cn2ccnc2)cc1 | 4.81% |
| CC1=CC(C)C(C=O)C(C)C1 (stereo not given) | 1.99% |
| NC(=O)c1c(Cl)cccc1Cl | 3.3% |
| C=CCSCC1Nc2cc(Cl)c(S(N)(=O)=O)cc2S(=O)(=O)N1 (stereo not given) | 5.84% |
| N#CC1(O)CCCCC1 | 0.953% [at 81.1 µM] |
| CC(C)(C)C(=O)/C=C/c1ccc(Cl)cc1 | 0.38% |
| COc1cc(O)cc(O)c1 | 3.99% |
| CCCCOCC(C)OCC(C)O (stereo not given) | -12% [at 81.1 µM] |
| CC1=CCC2C(C1)C2(C)C (stereo not given) | 7.91% |
| Cc1cc(C)cc(OCC2CNC(=O)O2)c1 (stereo not given) | -0.844% |
| COc1cc(CCC(C)=O)ccc1O | 1.34% |
| Cc1ccc(Nc2ccc(O)c3c2C(=O)c2ccccc2C3=O)cc1 | -8.37% |
| COc1cccc(OC)c1 | 0.57% |
| Nc1[nH]c(=O)ncc1F | 1.03% |
| Nc1ccc2cc(S(=O)(=O)O)ccc2c1 | 0.42% |
| CC(C)(C)N(CCO)CCO | 1.44% [at 81.1 µM] |
| CCCC(C)C(=O)O (stereo not given) | 4.46% |
| C=CCn1c(=O)n([C@@H]2O[C@H](CO)[C@@H](O)[C@H]2O)c2nc(N)[nH]c(=O)c21 | 4.69% |
| NC(=O)CCCCC1CCSS1 (stereo not given) | 7.4% |
| C1=C\CC/C=C\CC/C=C\CC/1 | 8.96% |

| Compound | activity change, negative = inhibition |
| --- | --- |
| CC(=O)N[C@@H](CCC(N)=O)C(=O)O | -0.249% |
| CC1(C)SC(C)(C)SC(C)(C)S1 | 0% |
| OCCN1C[C@H](O)[C@@H](O)[C@H](O)[C@H]1CO | 0.353% |
| Cc1c(C)n(CCN(C)C)c2ccc(C(=O)OCCN(C)C)cc12 | 0.436% |
| NC(=O)Nc1nc2ccccc2[nH]1 | -7.49% |
| CCCCCCCCCCCCI | 0.953% [at 81.1 µM] |
| CCCCCCCCCCCl | 0.253% [at 81.1 µM] |
| NC1CCN(c2cccc(Cl)n2)CC1 | -5.43% |
| Cc1ncc(CSSCc2cnc(C)c(O)c2CO)c(CO)c1O | 4.67% |
| CC1CCN(CCCC(=O)c2ccc(F)cc2)CC1 | -10.8% |
| OCCCCCCO | -0.513% [at 81.1 µM] |
| Nc1cc(N)cc(C(=O)O)c1 | 1.46% |
| Nc1ccn(C2CO[C@H](CO)O2)c(=O)n1 (stereo not given in full) | 0.777% |
| C(=C(c1ccccc1)c1ccccc1)c1ccccc1 | -0.366% |
| CCCC(C)CO (stereo not given) | 0.665% |
| CCOC(=O)[C@H](CCc1ccccc1)N[C@@H](C)C(=O)N1CCC[C@H]1C(=O)O | -4.64% |
| O=C1CC2(CCCC2)CC(=O)N1 | -0.605% |
| CCCOCC(C)OCC(C)O (stereo not given) | 0.612% [at 81.1 µM] |
| CCC(=O)/C=C/c1ccc(OC)cc1 | -1.41% |
| CC(C)[C@H](N)C(=O)OCCOCn1cnc2c(=O)[nH]c(N)nc21 | -4.22% |
